For some of these results: Potency and affinity values are given separately.
How the values were obtained:
Design in all cases: scale not given: direction of the effect not stated beside the values
[1] = target: Protein translocase subunit SecA (Escherichia coli (strain K12)) (UniProt P10408); assay: Assay to Identify E. coli SecA ATPase Inhibitors; assay type: functional; conditions: 30 µM
[2] = target: T1, Ubiquitin-activating enzyme e1, putative (Leishmania donovani (strain BPK282A1)) (UniProt E9BSI1); assay: Leishmania donovani Ubiquitin Activating Enzyme (LdE1); assay type: functional; conditions: 30 µM
T1 sequence (whole entry): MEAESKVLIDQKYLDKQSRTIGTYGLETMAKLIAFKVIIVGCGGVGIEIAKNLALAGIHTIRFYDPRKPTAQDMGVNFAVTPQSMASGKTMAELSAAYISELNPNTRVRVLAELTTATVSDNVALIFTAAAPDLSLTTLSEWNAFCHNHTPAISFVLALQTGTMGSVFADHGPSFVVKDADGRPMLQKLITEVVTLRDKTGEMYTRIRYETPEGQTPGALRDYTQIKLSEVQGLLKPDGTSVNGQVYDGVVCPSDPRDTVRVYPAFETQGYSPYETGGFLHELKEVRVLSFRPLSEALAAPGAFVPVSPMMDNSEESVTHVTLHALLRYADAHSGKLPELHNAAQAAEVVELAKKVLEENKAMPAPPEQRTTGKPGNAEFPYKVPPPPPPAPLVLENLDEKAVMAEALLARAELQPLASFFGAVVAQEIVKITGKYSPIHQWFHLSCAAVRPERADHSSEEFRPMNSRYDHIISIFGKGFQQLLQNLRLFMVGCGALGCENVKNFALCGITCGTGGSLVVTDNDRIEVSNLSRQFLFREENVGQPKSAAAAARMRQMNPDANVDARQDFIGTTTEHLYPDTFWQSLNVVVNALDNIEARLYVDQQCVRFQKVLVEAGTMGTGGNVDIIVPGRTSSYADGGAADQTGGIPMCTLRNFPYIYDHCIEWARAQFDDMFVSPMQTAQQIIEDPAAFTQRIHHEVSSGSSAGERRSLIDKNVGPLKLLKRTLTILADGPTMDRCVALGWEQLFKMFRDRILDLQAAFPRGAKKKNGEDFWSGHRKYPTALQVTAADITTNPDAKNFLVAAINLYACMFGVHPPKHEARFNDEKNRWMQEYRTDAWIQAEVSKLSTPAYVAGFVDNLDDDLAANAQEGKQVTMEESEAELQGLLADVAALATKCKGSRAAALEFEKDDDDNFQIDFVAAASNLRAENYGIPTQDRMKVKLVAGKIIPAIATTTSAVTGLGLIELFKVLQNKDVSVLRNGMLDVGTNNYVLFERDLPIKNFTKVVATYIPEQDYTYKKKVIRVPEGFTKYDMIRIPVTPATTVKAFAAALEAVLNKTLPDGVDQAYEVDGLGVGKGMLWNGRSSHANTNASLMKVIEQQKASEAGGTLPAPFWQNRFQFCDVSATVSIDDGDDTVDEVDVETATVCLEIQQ

[3] = target: AMP-activated protein kinase, AMPK (Homo sapiens) (UniProt P54646+O43741+P54619+Q9UGJ0+Q9Y478+Q13131+Q9UGI9); assay: AMP-dependent Kinase enzyme assay. An in vitro enzyme assay that detects ADP turnover that is directly proportional to AMPK activity. This uses naive AMPK that is activated during the assay with MK-8722; assay type: functional; conditions: 30 µM
[4] = target: Sialic acid-binding Ig-like lectin 9 (Homo sapiens) (UniProt Q9Y336); assay: Hs-Siglec9 ALPHAscreen SOP 20170721; conditions: 10 µM
Trypanosoma cruzi = assay: Trypanosoma cruzi phosphomannomutase and mannose-1-phosphate guanylyltransferase assay; assay type: functional; conditions: 10 µM
[5] = target: T2, Arginase-2, mitochondrial (Homo sapiens) (UniProt P78540); assay: in vitro enzyme assay to detect the production of urea directly proportional to the activity of Arginase II; assay type: functional; conditions: 33.3 µM; also: in the data most compounds retested in dose-response had high values
T2 sequence (whole entry): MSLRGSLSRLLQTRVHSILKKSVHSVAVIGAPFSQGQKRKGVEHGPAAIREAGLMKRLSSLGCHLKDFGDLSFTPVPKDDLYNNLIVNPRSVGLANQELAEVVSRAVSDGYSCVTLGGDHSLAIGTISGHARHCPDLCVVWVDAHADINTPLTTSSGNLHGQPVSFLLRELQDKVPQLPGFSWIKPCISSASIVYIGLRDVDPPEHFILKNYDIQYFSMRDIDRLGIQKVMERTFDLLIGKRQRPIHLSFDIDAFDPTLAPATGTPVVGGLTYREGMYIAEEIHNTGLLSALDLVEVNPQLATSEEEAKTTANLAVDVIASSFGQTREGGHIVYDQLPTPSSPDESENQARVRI

[6] = target: T3, Proteasome subunit beta (Trypanosoma cruzi) (UniProt O96673); assay: Trypanosoma cruzi proteasome chymotrypsin-like activity (TcProtChymo) assay.; also: in the data most compounds retested in dose-response had high values; assay type: functional; conditions: 9.37 µM
T3 sequence (whole entry): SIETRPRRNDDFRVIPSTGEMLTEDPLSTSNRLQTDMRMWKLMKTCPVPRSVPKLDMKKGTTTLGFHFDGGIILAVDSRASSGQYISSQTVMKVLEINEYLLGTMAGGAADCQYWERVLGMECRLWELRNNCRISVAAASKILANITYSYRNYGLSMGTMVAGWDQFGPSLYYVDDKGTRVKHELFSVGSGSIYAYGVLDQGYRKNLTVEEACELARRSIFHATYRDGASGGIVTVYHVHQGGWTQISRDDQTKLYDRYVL

Homo sapiens = species: Homo sapiens; assay: To identify inhibition of the IFN signalling (Jak-Stat) pathway via expression of an eGFP reporter gene under the control of an IFN-stimulated response element (ISRE) containing MxA promoter.; assay type: functional; conditions: 30 µM
[7] = target: T4, Tyrosyl-tRNA synthetase, putative (Trypanosoma cruzi (strain CL Brener)) (UniProt Q4DSP6); assay: Trypanosoma cruzi tyrosyl tRNA synthetase (TcYRS) _High Tyrosine SOP; assay type: functional; conditions: 30 µM; also: in the data most compounds retested in dose-response had high values
T4 sequence (whole entry): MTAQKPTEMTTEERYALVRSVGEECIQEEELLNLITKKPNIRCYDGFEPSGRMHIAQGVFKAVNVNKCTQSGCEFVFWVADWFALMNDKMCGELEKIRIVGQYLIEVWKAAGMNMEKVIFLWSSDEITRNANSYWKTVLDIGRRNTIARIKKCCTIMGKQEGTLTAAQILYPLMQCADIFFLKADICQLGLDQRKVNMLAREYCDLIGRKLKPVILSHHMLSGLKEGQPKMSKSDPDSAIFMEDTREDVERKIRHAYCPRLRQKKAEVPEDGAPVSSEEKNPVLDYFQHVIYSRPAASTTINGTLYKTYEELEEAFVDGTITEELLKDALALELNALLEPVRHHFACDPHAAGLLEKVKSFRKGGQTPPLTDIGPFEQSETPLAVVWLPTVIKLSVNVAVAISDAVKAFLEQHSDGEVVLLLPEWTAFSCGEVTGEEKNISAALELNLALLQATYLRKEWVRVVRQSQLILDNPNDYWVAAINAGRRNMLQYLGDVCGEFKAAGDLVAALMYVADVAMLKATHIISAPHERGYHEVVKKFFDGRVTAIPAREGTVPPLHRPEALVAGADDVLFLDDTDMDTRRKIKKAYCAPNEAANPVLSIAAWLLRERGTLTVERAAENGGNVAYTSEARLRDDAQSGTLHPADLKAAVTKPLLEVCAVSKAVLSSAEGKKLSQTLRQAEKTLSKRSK

[8] = target: T4, Tyrosyl-tRNA synthetase, putative (Trypanosoma cruzi (strain CL Brener)); assay: Trypanosoma cruzi tyrosyl tRNA synthetase (TcYRS) SOP; assay type: functional; conditions: 30 µM
[9] = target: Chromo domain-containing protein 1 (Saccharomyces cerevisiae (strain ATCC 204508 / S288c) (Baker's yeast)) (UniProt P32657); assay: ScCHD-1 Enzyme Inhibition Assay; assay type: functional; conditions: 30 µM; also: in the data most compounds retested in dose-response had high values
Chromo domain-containing protein 1 (Saccharomyces cerevisiae (strain ATCC 204508 / S288c) (Baker's yeast)), sequence (P32657 whole entry, the tested form may be a part): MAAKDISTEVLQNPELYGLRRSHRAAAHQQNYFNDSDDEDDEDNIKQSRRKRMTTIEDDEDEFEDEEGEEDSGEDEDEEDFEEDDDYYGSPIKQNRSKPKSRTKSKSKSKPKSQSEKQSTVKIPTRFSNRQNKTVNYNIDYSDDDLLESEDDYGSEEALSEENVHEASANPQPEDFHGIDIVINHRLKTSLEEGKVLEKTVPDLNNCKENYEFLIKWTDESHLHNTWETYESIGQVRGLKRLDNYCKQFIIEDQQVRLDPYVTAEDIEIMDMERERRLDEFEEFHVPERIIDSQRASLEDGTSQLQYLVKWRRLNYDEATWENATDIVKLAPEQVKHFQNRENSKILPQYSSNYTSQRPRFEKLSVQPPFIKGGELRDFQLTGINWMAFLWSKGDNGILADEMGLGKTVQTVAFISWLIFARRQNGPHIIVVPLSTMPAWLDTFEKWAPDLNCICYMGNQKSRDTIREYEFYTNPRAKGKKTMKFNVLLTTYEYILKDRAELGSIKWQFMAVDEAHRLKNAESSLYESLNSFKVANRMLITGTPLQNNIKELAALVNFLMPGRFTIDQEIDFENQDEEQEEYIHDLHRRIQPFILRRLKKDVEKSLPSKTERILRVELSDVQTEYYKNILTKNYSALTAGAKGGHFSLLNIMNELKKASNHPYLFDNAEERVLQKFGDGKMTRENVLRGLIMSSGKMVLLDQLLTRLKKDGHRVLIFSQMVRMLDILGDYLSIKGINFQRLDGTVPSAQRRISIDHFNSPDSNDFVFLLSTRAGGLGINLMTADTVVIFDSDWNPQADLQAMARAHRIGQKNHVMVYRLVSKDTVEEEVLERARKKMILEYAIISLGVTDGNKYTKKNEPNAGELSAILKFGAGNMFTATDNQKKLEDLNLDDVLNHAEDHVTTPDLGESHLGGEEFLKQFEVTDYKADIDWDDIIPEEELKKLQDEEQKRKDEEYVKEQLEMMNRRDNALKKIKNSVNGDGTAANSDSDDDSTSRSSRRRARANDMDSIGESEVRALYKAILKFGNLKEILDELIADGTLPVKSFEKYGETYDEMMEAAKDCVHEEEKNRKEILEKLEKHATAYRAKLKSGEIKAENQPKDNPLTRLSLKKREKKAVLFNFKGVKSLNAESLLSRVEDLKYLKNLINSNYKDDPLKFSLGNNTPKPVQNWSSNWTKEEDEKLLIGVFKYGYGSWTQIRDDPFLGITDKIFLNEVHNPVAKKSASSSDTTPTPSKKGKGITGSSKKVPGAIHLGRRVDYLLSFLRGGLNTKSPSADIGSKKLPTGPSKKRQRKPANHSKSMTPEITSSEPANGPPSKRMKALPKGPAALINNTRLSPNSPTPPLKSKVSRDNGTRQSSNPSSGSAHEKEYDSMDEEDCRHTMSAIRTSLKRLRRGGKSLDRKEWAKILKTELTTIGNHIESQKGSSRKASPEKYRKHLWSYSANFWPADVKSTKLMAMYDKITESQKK

Sialic acid-binding Ig-like lectin 9 (Homo sapiens), sequence (Q9Y336 whole entry): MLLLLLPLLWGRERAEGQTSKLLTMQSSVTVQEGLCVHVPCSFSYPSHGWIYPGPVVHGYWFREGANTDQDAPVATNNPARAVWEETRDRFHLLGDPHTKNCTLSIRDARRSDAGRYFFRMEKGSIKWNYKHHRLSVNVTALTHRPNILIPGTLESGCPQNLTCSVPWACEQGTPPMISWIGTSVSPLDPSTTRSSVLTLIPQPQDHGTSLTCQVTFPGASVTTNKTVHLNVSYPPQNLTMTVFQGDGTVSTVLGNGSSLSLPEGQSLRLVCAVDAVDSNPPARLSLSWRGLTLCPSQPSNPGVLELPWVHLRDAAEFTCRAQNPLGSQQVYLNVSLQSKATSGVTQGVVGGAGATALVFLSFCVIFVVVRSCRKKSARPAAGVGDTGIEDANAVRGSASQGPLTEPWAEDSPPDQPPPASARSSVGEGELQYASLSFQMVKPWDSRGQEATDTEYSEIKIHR
Protein translocase subunit SecA (Escherichia coli (strain K12)), sequence (P10408 whole entry): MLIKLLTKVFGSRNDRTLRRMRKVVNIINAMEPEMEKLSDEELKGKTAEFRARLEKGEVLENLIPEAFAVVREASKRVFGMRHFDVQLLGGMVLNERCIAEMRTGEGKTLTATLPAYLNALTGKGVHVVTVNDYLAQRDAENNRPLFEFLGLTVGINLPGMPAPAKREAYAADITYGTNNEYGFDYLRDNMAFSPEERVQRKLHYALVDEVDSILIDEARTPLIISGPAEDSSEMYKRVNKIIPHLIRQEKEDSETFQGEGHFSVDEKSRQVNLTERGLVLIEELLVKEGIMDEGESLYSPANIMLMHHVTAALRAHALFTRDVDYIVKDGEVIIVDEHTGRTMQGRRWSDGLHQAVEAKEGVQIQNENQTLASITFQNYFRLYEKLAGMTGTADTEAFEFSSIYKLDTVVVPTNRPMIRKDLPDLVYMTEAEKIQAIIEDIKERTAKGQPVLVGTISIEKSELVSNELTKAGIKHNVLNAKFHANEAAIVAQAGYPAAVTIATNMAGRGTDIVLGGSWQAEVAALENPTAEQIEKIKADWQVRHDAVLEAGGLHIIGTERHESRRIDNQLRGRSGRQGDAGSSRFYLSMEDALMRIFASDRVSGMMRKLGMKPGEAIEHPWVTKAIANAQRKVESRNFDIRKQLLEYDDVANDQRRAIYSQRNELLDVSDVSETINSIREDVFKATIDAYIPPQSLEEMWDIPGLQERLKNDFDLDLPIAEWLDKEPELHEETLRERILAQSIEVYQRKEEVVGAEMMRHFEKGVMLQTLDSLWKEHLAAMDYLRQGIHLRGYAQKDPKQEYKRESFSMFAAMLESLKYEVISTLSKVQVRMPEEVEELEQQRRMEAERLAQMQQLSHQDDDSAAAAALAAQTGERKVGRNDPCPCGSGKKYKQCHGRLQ

| Structure (SMILES) | Percent Effect [1] | Percent Effect [2] | Percent Effect [3] | Percent Effect [4] | Percent Effect (Trypanosoma cruzi) | Percent Effect [5] | Percent Effect [6] | Percent Effect (Homo sapiens) | Percent Effect [7] | Percent Effect [8] | Percent Effect [9] |
| --- | --- | --- | --- | --- | --- | --- | --- | --- | --- | --- | --- |
| CCn1nccc1CNC(=O)C1CCCC1 | 0.221% | 10.4% | 2.62% | 4.33% | -7.38% | 1.38% | 9.65% | -1.06% | 5.38% | 16.1% | -0.569% |
| O=C(CCn1ccccc1=O)Nc1ccc(I)cc1 | -2.63% | 2.7% | -7.9% | 21.2% | 0.684% | -0.248% | 16.6% | 5.89% | 1.07% | 6.17% | 6.86% |
| Cc1nc(CN2C(=O)CC[C@@H]3[C@H]2CCN3C(=O)NC2CC2)cs1 | 1.26% | 16.2% | -5.26% | -11.1% | -3.23% | 0.955% | 10.2% | 16.1% | 1.08% | 12.8% | -6.62% |
| Cc1cccc(NC(=O)NCCCn2nc3ccccn3c2=O)c1C | -5.55% | 2.7% | -32% | -5.5% | 0.0943% | 0% | -1.26% | 6.71% | 8.37% | 6.17% | -9.2% |
| Cn1c(CN2CCCC2)nnc1C1CCCN(C(=O)C2CCOCC2)C1 (configuration not stated) | -3.02% | 5.41% | -5.63% | 28.6% | 5.99% | 22.9% | 8.1% | 6.46% | 4.76% | 4.88% | -11.7% |
| COC(=O)c1cccc(NC(=O)CN2CCN(S(C)(=O)=O)CC2)c1 | -1.95% | 16.2% | 0.0395% | 18.7% | 2.64% | 25.6% | 15.4% | 0.655% | 4.3% | 16.1% | -4.76% |
| Cc1cnn(C2CCCN(C(=O)c3cnc4ccccc4n3)C2)c1 (configuration not stated) | -3.93% | 5.41% | -4.84% | 2.3% | 1.04% | -1.6% | 1.62% | 13% | 4.43% | 13.6% | -3.95% |
| Cn1cc(CN2CC[C@H](O)[C@@H]2Cc2ccncc2)cn1 | -8.41% | 5.41% | -33.1% | -9.45% | -0.293% | -0.955% | 1.66% | 26.4% | -1.08% | -2.56% | 3.16% |
| CCc1nccn1C1CCCN(C(=O)c2ccc3nncn3c2)C1 (configuration not stated) | -5.07% | 7.79% | -4.63% | 9.34% | 5.06% | -1.78% | 2.03% | 9.22% | 6.8% | 19.5% | -7.6% |
| Cc1cc(C)n(CCCNC(=O)[C@@H](C)NC(=O)OC(C)(C)C)n1 | -6.34% | 7.89% | 8.18% | 0.0654% | 7.5% | -4.73% | 13.3% | 5.91% | 3.19% | 10.4% | -1.9% |
| Cc1cnccc1CN1CC[C@@](C)(O)[C@H](Oc2ccccc2)C1 | -3.92% | 9.46% | 0.664% | -0.228% | 7.51% | -4.41% | 12.9% | -16.3% | 3.23% | 9.09% | -13.2% |
| COc1c(C2CCCN2C(=O)c2ccnc(N(C)C)c2)c(C)nn1C (configuration not stated) | -4.71% | 5.2% | 4.01% | 13.2% | -4.21% | 2.74% | 5.58% | 14% | 4.76% | 7.06% | -20% |
| Cc1ccc(NC(=O)CNc2cccc3c2CCCC3)c(Br)c1 | -0.516% | 0% | -8.17% | 10.7% | 1.07% | 27.1% | 12.3% | -16% | 5.38% | 6.17% | -12.9% |
| CNC(=O)[C@@]12CCO[C@@H]1CCN(Cc1scnc1C)C2 | 3.6% | 7.79% | 9.91% | -13.5% | -7.4% | 7.1% | 20.4% | 5.25% | 5.29% | 6.41% | -8.35% |
| COCCN1C[C@@H]2CN(c3ncccn3)C[C@@H]2C1=O | -4.06% | 2.7% | 0.915% | -6.74% | -0.586% | -4.17% | 8.2% | -19.7% | 76.2% | -1.22% | 474% |
| O=C(O)c1cc(S(=O)(=O)Nc2cc(F)ccc2F)cc2c1OCCO2 | -3.9% | -2.63% | 4.03% | 6.95% | -6.44% | 3.6% | 4.65% | 3.03% | 0.493% | 1.24% | -3.53% |
| COc1ccc(-c2cnc(CN3CCn4c(C)nnc4C3)o2)cc1 | -8.18% | 5.26% | -2.37% | 6.41% | 10.9% | -3.06% | 7.18% | 11.6% | 6.37% | 19.5% | -14.7% |

Source: ChEMBL document CHEMBL3988442, “University of Dundee, Small-Polar-MMV Screening Library” (2021)
